Screening data from PubChem BioAssay.
This is a sample that favours compounds with a hit; in the whole collection about 3% have one here.
rTrxR1 inhibitor = rat TrxR1 inhibition | O89049 | recombinant rTrxR1, NADPH fluorescence consumption, selenite substrate | Potency, µM (series often up to 114 µM), for inactives: top-dose activity change, negative = inhibition, usual class: inhibitors | hit rate 1% among 390,000; note: % is set by controls: 0 for no effect and ±100 for the full control effect; nearly all actives have a fitted effect of over 65% in size
Target sequence (O89049 whole entry, looked up): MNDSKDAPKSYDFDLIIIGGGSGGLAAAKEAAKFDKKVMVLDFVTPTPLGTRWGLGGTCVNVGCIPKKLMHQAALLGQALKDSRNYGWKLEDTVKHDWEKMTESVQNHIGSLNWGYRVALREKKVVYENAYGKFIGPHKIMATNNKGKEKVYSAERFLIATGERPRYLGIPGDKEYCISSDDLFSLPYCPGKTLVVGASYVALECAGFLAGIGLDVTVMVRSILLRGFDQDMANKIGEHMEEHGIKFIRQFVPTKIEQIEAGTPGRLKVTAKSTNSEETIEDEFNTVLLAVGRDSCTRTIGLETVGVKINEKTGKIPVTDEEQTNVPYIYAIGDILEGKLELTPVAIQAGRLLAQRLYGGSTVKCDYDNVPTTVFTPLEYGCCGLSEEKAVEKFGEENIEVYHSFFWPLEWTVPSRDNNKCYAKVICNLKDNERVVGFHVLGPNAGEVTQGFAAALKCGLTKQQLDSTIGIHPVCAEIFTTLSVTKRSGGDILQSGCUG
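Rat TrxR1 (90 nM in the dispensed reagent) was pre-reduced with 400 uM NADPH for 5 min at room temperature, then incubated with compound for 15 min. After 400 uM selenite was added, NADPH fluorescence (Ex 340/Em 450 nm) was followed for 8 min.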
TrxR1 substrate = rat thioredoxin reductase 1 substrate activity | hit rate 0.01% among 390,000 | O89049 | purified TrxR1 substrate turnover, NADPH consumption readout | Potency, µM (top dose mostly 114 µM), for inactives: at the top dose activity change, negative = substrate turnover; note: % is set by controls: 0 for no effect and ±100 for the full control effect; nearly all actives have a fitted effect of over 50% in size
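Rat TrxR1, dispensed at 90 nM, was prereduced with 400 uM NADPH (final) for 5 min at ~22 deg C, then incubated with compound 15 min before 400 uM selenite. A first-read NADPH fluorescence drop versus no-compound background flagged substrates.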
A549 tox = counter-screen for Nrf2 inhibitors: cytotoxicity in A549 cells | Potency, µM (series often up to 46 µM), for the others: top-dose activity change, negative = cytotoxicity, actives largely listed as inhibitors | hit rate 0.16% among 390,000 | AID 504648 | A549 ARE-Fluc cells, CellTiter-Fluor viability, 18-24 h; note: % is set by controls: 0 for no effect and ±100 for the full control effect
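Cytotoxicity counterscreen: CellTiter-Fluor fluorescence was measured in A549 ARE_Fluc cells after 18-24 h of compound exposure in a concentration series. The subsequent BugLite luminescent read reports ARE-luciferase activity.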
GALK inhibitor = galactokinase (human) inhibition; hit rate 0.007% among 270,000; Potency, µM (doses to about 57.5 µM), without a hit: at the top dose activity change, negative = inhibition, most hits filed as inhibitors; Purified GALK, Kinase-Glo residual ATP luminescence; AID 1868; note: % is set by controls: 0 for no effect and ±100 for the full control effect
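Human GALK (5 nM) with 35 uM ATP and 100 uM galactose in 20 mM HEPES pH 8.0, 5 mM MgCl2, 60 mM NaCl, 1 mM DTT, 0.01% BSA. After 1 h at room temperature, leftover ATP was read by Kinase-Glo Plus luminescence.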
Nrf2 ARE act = activators of Nrf2 (ARE) signaling; AREc32 ARE-luciferase reporter (MCF7-derived line), luminescence, 24 h; hit rate 0.31% among 410,000; Potency, µM (series often up to 46.1 µM), for the others: at the top dose activation, hits mostly activators; note: % of control where 0% means no effect; nearly all actives have a fitted effect of over 65% in size
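Quantitative high-throughput format: AREc32 reporter cells, 1000 per well, received compound by pin transfer and were incubated 24 hr at 37 deg C, 5% CO2, before Steady-Glo luminescence detection.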
Nrf2 inh = blocks Nrf2 signaling | A549 ARE-Fluc reporter, luciferase luminescence, 18-24 h | Potency, µM (series often up to 46 µM), without a hit: at the highest dose activity change, negative = inhibition, actives largely listed as inhibitors | hit rate 2.1% among 360,000 | AID 504444; note: % is set by controls: 0 for no effect and ±100 for the full control effect; nearly all actives have a fitted effect of over 60% in size
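Nrf2 function is reported as luminescence of an ARE-controlled luciferase in A549 cells. Compounds were tested at several concentrations, and a CellTiter-Fluor read on the same wells flagged cytotoxicity.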
The depositor's hits bear a star; ? = inconclusive; / = not tested or not shown; [ ] = dose if it differs, or a comment. Calls come from the whole dose curve; as a rule, active = well fitted curve in the direction sought with a large enough effect; inconclusive = small, poorly fitted or top-dose-only effect, or another doubt; inactive = no such curve, though single readings can be large; an effect the other way counts as inactive or inconclusive. Potency is the fitted concentration of half-maximal effect.

SMILES	rTrxR1 inhibitor	TrxR1 substrate	A549 tox	GALK inhibitor	Nrf2 ARE act	Nrf2 inh
Cn1c(SCC(=O)Nc2ccccc2)nc2ccccc2c1=O	-4%	-4%	0%	-5%	0%[9.22 µM]	21µM*
Cc1ccc(N(NC(=O)C(O)(c2ccccc2)c2ccccc2)C(=O)CCl)cc1	7.1µM*	0%	-13%	1%	-3%	?
COc1ccc(Cn2c(C)nc3c(c2=O)c2nc4ccccc4nc2n3Cc2ccco2)cc1	-13%	1%	-17%	/	3%	18µM*
O=C1NC(=O)/C(=C\c2ccc(N3CCOCC3)o2)N1	8.9µM*	-22%	-6%	0%	-1%	-7%
CC(C)c1csc(CN2CCCC(CNC(=O)c3cccc4ccccc34)C2)n1 (centres undefined)	0%	-7%	-10%	5%	1%	16µM*
CCCCOc1ccc(SCCCN2CCOCC2)cc1	9%	-5%	9%	/	0%	-13%
CC1CCC2(CC1)NC(=O)N(CC(=O)Nc1cccc(S(=O)(=O)N3CCOCC3)c1)C2=O (centres undefined)	13%	-3%	-6%	/	0%	?
Cc1ccc(N(C)C(=O)N2CCN(S(=O)(=O)c3ccc4ccccc4c3)CC2)cc1	32%[57.1 µM]	4%[57.1 µM]	-17%	4%	-1%	18µM*
CN(C)c1ccc(/C=C/c2ccc3ccccc3[n+]2[O-])cc1	31%[0.0914 µM]	-12%	/	/	/	/
OC(C1=CC(=Cc2ccncc2)c2ccccc21)c1ccncc1 (centres undefined)	2%[2.29 µM]	4%[57.1 µM]	-21%	/	?	21µM*
CC(C)CC(=O)NC(NC(=S)Nc1ccccc1)C(Cl)(Cl)Cl (centres undefined)	10%[57.1 µM]	1%[57.1 µM]	1%	7%	-1%	-9%
Cc1cc2c(s1)c1cnn(Cc3c(F)c(F)c(C(F)(F)F)c(F)c3F)c(=O)c1n2C	/	/	2%	/	/	2%
COc1ccc2c(c1)CCc1c(C(=O)Nc3cc(C)n(Cc4ccc(Cl)cc4)n3)noc1-2	30%	14%	11%	2%	-1%	-6%
CCCNS(=O)(=O)c1cccc(C(=O)NC2CCCc3ccccc32)c1 (centres undefined)	6%	2%	?	1%	2%	16µM*
CC(C)(C)n1ncc2c(=O)n(Cc3cc(F)ccc3Cl)cnc21	-11%	-6%	/	/	/	/
CC1=C(C)C(=O)C(CCCCC#CCCCC#CCO)=C(C)C1=O	30µM*	5%[57.1 µM]	1%	6%	9%	-10%
O=C(COC(=O)CCS(=O)(=O)c1ccccc1)Nc1ccccc1	45µM*	-2%	12%	/	-1%	-6%
Cc1cccc(Cn2c(=O)n(CCCC(=O)NCc3ccccc3Cl)c(=O)c3ccccc32)c1	8%	-5%	-18%	/	0%	10µM*
C=C(C)CN(CC)c1nc(N)c2c(N)nc3c(c2c1C#N)CC(=O)N3C12CC3CC(CC(C3)C1)C2	-3%[57.1 µM]	9%[57.1 µM]	-17%	0%	13%	13µM*
COc1ccc(N2CC(NC(=O)c3cccs3)CC2=O)cc1 (centres undefined)	6%[57.1 µM]	4%[57.1 µM]	0%	/	-1%	/
CCOC(=O)C1=C(CN(C)Cc2ccccc2)NC(=O)NC1c1ccc(OC(C)C)cc1 (centres undefined)	2%	-15%	-13%	/	1%	26µM*
COc1ccc(-n2cc(-c3ccc4c(c3)OCO4)n(CC(=O)Nc3cc(Cl)ccc3C)c2=O)cc1	13%	1%	-19%	/	4%	?
O=C(c1cnn2c(C(F)F)cc(-c3ccccc3)nc12)N1CCc2ccccc2C1	23%[57.1 µM]	9%[57.1 µM]	?	1%	0%	23µM*
COc1cc(/C=C/c2sc3ccccc3[n+]2CCCS(=O)(=O)[O-])ccc1O	3%[57.1 µM]	-4%[57.1 µM]	12µM*	?	0%	?
COc1ccccc1C(=O)Nc1nc2nc(C)cc(=O)n2[nH]1	17%	-3%	-4%	/	0%	-1%
SMILES	rTrxR1 inhibitor	TrxR1 substrate	A549 tox	GALK inhibitor	Nrf2 ARE act	Nrf2 inh
Oc1ccccc1-c1nc(NC2CCCC2)c2ccccc2n1	23%	1%	-6%	-3%	4%	-16%
CC(C)CN(CCCNC(=O)CN1C(=O)COc2ccc(S(=O)(=O)N3CCCC3)cc21)CC(C)C	-8%	-8%	11%	1%	-1%	-8%
COc1ccc(C2c3c(ncn(Cc4ccccc4)c3=N)Oc3ccc4ccccc4c32)cc1OC (centres undefined)	/	/	-10%	/	/	3%
O=C(NCCSc1c(-c2ccccc2)[nH]c2ccccc12)c1ccc(S(=O)(=O)N2CCOCC2)cc1	7%	9%[2.29 µM]	-14%	/	6%	-30%[9.27 µM]
CCCCNc1cc(C)nc(NCc2ccccc2)n1	6%	1%	-16%	-1%	9%	18µM*
COCC(=O)N(CCc1ccc(OC)cc1)Cc1nc2ccccc2c(=O)[nH]1	-1%	29%	-8%	-3%	0%	-4%
CC(=O)c1ccc(Nc2ccc([N+](=O)[O-])c3nonc23)cc1	17%	0%	?	-1%	11µM*	-1%
Cc1ccc(OC(=O)CCS(=O)(=O)c2ccc(C)cc2)cc1	6%	-3%	9%	8%	0%	6%
Cc1nnc(SCC2=C(C(=O)O)N3C(=O)C(NC(=O)Cn4nc(C(F)F)cc4C)C3SC2)s1 (centres undefined)	45µM*	-6%	0%	10%	2%	-11%
COC(=O)CC1(C(=O)OC)Oc2ccc(Br)cc2C(=O)N1c1ccc(Br)cc1Cl (centres undefined)	-1%[57.1 µM]	0%[57.1 µM]	-24%	0%	0%	16µM*
CN(CC(=O)N1CC=C(c2ccccc2)CC1)S(=O)(=O)c1ccc2c(c1)c(=O)n(C)c(=O)n2C	-21%	-3%	12%	0%	5%	1%
COc1cc(OC)cc(-c2c(-c3cccs3)c3cc(-c4cnc(N)nc4)ccc3n2C)c1	22%	28%	-7%	/	-1%	21µM*
CC1=Nc2cc(C(=O)NCc3ccccc3Cl)ccc2Sc2c(C)ccc(C)c21	2%	-7%	-13%	/	0%	2%
CCC(C)Nc1nc(-c2cccc(OC)c2O)nc2ccccc12 (centres undefined)	0%	0%	?	3%	-2%	21µM*
Cc1ccc(S(N)(=O)=O)cc1NC(=O)/C=C/c1cccs1	11%[57.1 µM]	8%[57.1 µM]	-5%	0%	13µM*	/
CCc1ccc(-n2nc(C)c3c(C(=O)N4CCN(c5ccccc5)CC4)cc(C)nc32)cc1	42%	9%	0%	/	4%	18µM*
COc1ccc(Br)cc1CNC(=O)CN1C(=O)CCCc2ccccc21	0%	-4%	2%	/	3%	14%
Cc1ccc(NC(=O)CN2C(=O)CC(c3ccco3)Sc3ccccc32)cc1Cl (centres undefined)	18%	0%	-12%	/	0%	-13%
CCc1ccccc1N(C)C(=O)Cn1cnc2sc(C)c(S(=O)(=O)N3CCC(C)CC3)c2c1=O	10%	4%[2.29 µM]	5%	/	-2%	5%[9.27 µM]
COc1cccc(-c2csc(N3CCN(C(=S)Nc4cccc(C)c4)CC3)n2)c1	13%[57.1 µM]	-2%	2%	0%	0%	-11%
CCOC(=O)c1sc2nc(C3CC3)cc(-c3ccc(OC)cc3)c2c1N	50µM*	150%	5%	-1%	-1%	3%
Cc1cccc(-n2nc(CC#N)c(C#N)c2N)c1	9%	1%	?	1%	-1%	4%
